# Results filed as inconclusive are left out. Where a call stands in place of a potency, no number is given. The source made the active and inactive calls. Unless noted, calls follow the shape of the dose curve; as a rule, active = well fitted inhibition curve with a large enough effect; inconclusive = small, poorly fitted or top-dose-only effect; inactive = flat fitted curve, though single readings scatter.
# Columns and labels:
# [1] = target: Ubiquitin carboxyl-terminal hydrolase 1 (Homo sapiens) (UniProt O94782); assay: Inhibitors of USP1/UAF1: Pilot qHTS (AID 504865); settings: purified USP1/UAF1, Ub-rhodamine cleavage fluorescence; series mostly up to 114 µM; also: nearly all actives have a fitted effect of over 35% in size; also: potency is read from the fitted curve at half-maximal effect
# Sequence of Ubiquitin carboxyl-terminal hydrolase 1 (Homo sapiens) (O94782 whole entry, looked up): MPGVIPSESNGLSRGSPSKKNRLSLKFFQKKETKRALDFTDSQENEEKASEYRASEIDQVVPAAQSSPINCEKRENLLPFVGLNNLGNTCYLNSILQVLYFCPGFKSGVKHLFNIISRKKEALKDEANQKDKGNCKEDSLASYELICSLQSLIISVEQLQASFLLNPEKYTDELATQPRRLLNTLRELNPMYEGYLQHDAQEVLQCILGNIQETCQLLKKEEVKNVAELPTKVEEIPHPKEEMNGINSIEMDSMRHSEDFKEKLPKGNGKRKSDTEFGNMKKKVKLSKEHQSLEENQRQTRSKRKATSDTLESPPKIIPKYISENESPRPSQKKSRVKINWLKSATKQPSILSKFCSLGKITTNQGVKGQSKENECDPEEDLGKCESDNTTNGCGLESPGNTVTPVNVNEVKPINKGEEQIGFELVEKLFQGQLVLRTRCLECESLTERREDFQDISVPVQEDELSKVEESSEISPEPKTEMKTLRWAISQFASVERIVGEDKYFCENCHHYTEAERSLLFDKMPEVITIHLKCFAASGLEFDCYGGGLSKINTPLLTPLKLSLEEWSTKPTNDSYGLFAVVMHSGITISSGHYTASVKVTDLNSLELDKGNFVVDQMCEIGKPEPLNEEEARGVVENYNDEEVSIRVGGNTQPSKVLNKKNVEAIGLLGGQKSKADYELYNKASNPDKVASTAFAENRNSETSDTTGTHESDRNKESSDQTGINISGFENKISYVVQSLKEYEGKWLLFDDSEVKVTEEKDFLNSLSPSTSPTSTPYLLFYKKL
# Outline: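 USP1/UAF1 complex (1nM) preincubated with compound 15 min at room temperature, then Ub-Rho substrate (150nM final) added. Fluorescence read kinetically at 480/540 nm, 6 reads every 60 seconds. Buffer: 50mM HEPES pH 7.8, 0.5mM EDTA, 0.1 mg/ml BSA, 1mM TCEP, 0.01% Tween-20.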
# [2] = target: Estrogen receptor (Homo sapiens) (UniProt P03372); assay: qHTS assay for small molecule antagonists of estrogen receptor alpha signaling (AID 588513; active = well fitted curve in the direction sought with a large enough effect in the signal ratio, with a control signal flat, not every such curve was filed as active; the % refers to the signal ratio); settings: ER-alpha-UAS-bla HEK293, beta-lactamase ratio, antagonist mode; series mostly up to 76.9 µM
# Sequence of Estrogen receptor (Homo sapiens) (P03372 whole entry, looked up): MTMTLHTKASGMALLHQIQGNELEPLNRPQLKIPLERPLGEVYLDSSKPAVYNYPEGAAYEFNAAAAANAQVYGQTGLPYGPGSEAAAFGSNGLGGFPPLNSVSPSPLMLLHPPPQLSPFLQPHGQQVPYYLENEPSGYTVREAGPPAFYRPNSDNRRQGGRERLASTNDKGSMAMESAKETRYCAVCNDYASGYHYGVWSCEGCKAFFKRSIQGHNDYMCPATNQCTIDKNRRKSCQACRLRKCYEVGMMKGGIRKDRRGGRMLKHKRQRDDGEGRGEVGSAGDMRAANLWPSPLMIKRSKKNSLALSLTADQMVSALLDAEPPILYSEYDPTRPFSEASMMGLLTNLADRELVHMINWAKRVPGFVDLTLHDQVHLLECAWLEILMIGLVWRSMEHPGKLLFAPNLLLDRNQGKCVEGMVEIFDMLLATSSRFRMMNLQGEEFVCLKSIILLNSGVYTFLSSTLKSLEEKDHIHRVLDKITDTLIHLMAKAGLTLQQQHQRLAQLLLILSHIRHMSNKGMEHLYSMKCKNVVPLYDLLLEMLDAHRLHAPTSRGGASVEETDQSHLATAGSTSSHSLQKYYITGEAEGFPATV
# Outline: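 ER-alpha-UAS-bla GripTite HEK 293 cells in medium with 2% charcoal/dextran-treated FBS were preincubated 4 h at 37 C, dosed with compound (1:2 titration), stimulated with 0.5nM 17-beta-estradiol for 18 h, then read by CCF4 beta-lactamase fluorescence.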
# [3] = target: Androgen receptor (Homo sapiens) (UniProt P10275); assay: qHTS assay for small molecule agonists of androgen receptor signaling (AID 588515; active = well fitted curve in the direction sought with a large enough effect in the signal ratio, with a control signal flat; the % refers to the signal ratio); settings: AR-UAS-bla HEK293, beta-lactamase ratio, agonist 16 h; active compounds read high
# Sequence of Androgen receptor (Homo sapiens) (P10275 whole entry, looked up): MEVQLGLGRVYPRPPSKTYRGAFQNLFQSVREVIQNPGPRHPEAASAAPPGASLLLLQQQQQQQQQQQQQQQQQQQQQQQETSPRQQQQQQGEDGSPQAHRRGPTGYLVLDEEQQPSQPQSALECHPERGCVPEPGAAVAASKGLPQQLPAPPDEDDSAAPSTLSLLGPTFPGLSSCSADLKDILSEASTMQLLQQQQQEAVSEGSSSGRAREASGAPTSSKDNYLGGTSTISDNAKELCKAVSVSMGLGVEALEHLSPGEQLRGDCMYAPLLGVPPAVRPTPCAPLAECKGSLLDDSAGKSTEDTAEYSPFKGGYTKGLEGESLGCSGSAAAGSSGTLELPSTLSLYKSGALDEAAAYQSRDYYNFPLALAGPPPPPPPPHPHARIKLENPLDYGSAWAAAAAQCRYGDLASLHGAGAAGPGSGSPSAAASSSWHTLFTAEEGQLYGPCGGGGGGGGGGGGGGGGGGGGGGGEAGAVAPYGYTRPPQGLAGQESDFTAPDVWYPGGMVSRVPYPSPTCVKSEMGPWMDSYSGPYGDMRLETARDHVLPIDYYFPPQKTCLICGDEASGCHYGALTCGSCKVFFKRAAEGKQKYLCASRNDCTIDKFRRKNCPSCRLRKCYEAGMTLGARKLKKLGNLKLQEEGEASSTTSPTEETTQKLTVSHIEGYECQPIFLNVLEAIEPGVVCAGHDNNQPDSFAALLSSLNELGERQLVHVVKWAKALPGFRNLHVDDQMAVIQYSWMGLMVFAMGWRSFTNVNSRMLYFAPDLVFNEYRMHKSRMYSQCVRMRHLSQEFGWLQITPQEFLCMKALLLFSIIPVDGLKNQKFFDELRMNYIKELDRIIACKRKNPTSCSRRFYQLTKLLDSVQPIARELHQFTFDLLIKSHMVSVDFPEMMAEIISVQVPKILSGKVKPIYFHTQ
# Outline: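 EC50 and efficacy came from Hill fits of titrations (up to 92 uM) normalized to 30 nM R1881 as 100% and DMSO as 0%. Compound exposure was 16 h at 37 C on AR-UAS-bla HEK293 cells, with a 405/460/530 nm CCF4 fluorescence read.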
# [4] = target: Estrogen receptor (Homo sapiens) (UniProt P03372); assay: qHTS assay for small molecule agonists of estrogen receptor alpha signaling (AID 588514; calls by dose curve; also: nearly all actives have a fitted effect of over 70% in size); settings: ER-alpha-UAS-bla HEK293, beta-lactamase ratio, 18 h, percent of full estradiol response, vehicle zero; series mostly up to 76.8 µM
# Outline: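 Cells were plated at 5000/well, incubated 4 hrs at 37 C, dosed with compound titration series, incubated 18 hrs at 37 C, loaded with CCF4 dye for 2 hrs at RT, then fluorescence was read.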
# [5] = target: DNA dC->dU-editing enzyme APOBEC-3G (Homo sapiens) (UniProt Q9HC16); assay: qHTS for inhibitors of Vif-A3G interactions: Validation (AID 588379); settings: Vif-A3G protein interaction assay; series mostly up to 46.1 µM
# Sequence of DNA dC->dU-editing enzyme APOBEC-3G (Homo sapiens) (Q9HC16 whole entry, looked up): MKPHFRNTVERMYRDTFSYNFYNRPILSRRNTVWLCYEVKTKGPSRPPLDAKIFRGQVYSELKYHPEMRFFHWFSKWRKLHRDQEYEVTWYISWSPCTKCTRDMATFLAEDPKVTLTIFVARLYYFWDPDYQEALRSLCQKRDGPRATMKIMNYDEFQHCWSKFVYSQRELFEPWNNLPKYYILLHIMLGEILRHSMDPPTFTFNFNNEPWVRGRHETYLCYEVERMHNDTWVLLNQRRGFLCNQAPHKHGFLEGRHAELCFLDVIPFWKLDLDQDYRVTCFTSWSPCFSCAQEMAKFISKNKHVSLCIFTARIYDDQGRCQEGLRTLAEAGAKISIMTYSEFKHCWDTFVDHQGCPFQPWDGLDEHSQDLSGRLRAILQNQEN
# Outline: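 HeLa cells stably expressing Vif and A3G-eYFP, 700 cells/well, incubated overnight at 37 deg C, then exposed to compound overnight at 37 deg C. Inhibition of Vif-mediated degradation read as increased yellow fluorescence (Ex 488/Em 500-530) by laser-scanning cytometry.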
compound,measurement,setting,value
CN(C)CCN(Cc1ccccc1)c1ccccn1,Potency,[1],inactive
CCOC(CN1CCN(CC(C)C(=O)c2ccccc2)CC1)c1ccccc1 (configuration not stated),Potency,[1],inactive
CC(O)CN(CCN(CC(C)O)CC(C)O)CC(C)O (configuration not stated),Potency,[1],inactive
Cn1cc[nH]c1=S,Potency,[1],inactive
Oc1ccc(C(O)CNCCCCCCNCC(O)c2ccc(O)c(O)c2)cc1O (configuration not stated),Potency,[1],inactive
COc1cc(C)c(Cc2cnc(N)nc2N)cc1OC,Potency,[1],inactive
C[C@H]1O[C@@H](n2cc(F)c(=O)[nH]c2=O)[C@H](O)[C@@H]1O,Potency,[1],inactive
NC(=O)NNc1ccccc1,Potency,[1],inactive
COc1cc2[nH]c(=O)[nH]c(=O)c2cc1OC,Potency,[1],inactive
CCCCN1CCCC[C@H]1C(=O)Nc1c(C)cccc1C,Potency,[1],inactive
COc1cc(C(=O)N2CCOCC2)cc(OC)c1OC,Potency,[1],inactive
CC(C)(C)C(=O)C(Oc1ccc(Cl)cc1)n1ccnc1 (configuration not stated),Potency,[1],inactive
CCOC(=O)[C@H](CCc1ccccc1)N[C@@H](C)C(=O)N1C(=O)N(C)C[C@H]1C(=O)O,Potency,[1],inactive
Cc1cc2c(cc1S(N)(=O)=O)S(=O)(=O)CCC2,Potency,[1],inactive
Cc1c(O)cccc1C(=O)N[C@@H](CSc1ccccc1)[C@H](O)CN1C[C@H]2CCCC[C@H]2C[C@H]1C(=O)NC(C)(C)C,Potency,[1],inactive
Cn1c(=O)c2c(ncn2CC2OCCO2)n(C)c1=O,Potency,[1],inactive
O=C(Oc1ccccc1C(=O)O)c1ccccc1O,Potency,[1],inactive
O=C1O[C@H]([C@@H](O)CO)C(O)=C1O,Potency,[1],inactive
O=C(O)[C@@H]1CSCN1,Potency,[1],inactive
O=c1cc[nH]c(=O)[nH]1,Potency,[1],inactive
Cc1ccc(C(C)C)cc2c(C)ccc1-2,Potency,[1],inactive
COc1ccc2[nH]c(S(=O)Cc3ncc(C)c(OC)c3C)nc2n1 (configuration not stated),Potency,[1],inactive
Cc1ncc(COP(=O)(O)O)c(C=O)c1O,Potency,[1],inactive
CN1CCCCC1CCN1c2ccccc2Sc2ccc(S(C)=O)cc21 (configuration not stated),Potency,[1],inactive
CCCCCCCCCCCCOS(=O)(=O)O,Potency,[1],79.4 µM (active)
O=c1[nH]c(=O)c2[nH]c(=O)[nH]c2[nH]1,Potency,[1],inactive
C[C@@H]1CN(c2c(F)c(F)c3c(=O)c(C(=O)O)cn(C4CC4)c3c2F)C[C@H](C)N1,Potency,[1],inactive
C[C@H](N)[C@H](O)c1cccc(O)c1,Potency,[1],inactive
CCC(=O)c1ccc(O)cc1,Potency,[1],inactive
CCCCN(CCCC)CC(O)c1cc(Cl)cc2c1-c1ccc(Cl)cc1/C2=C/c1ccc(Cl)cc1 (configuration not stated),Potency,[1],inactive
CCOC(=O)c1ccc(O)cc1,Potency,[1],inactive
same,outcome,[2],inactive
CC(O)COc1ccccc1 (configuration not stated),Potency,[1],inactive
same,activation,[3],4.06% (inactive)
[Cl][In]([Cl])[Cl],outcome,[2],inactive
same,outcome,[4],inactive
Cc1cc(O)cc2c1O[C@](C)(CCC[C@H](C)CCC[C@H](C)CCCC(C)C)CC2,Potency,[1],inactive
CC1(C)[C@@H]2CC[C@@]1(C)C(=O)C2,Potency,[1],inactive
same,outcome,[5],inactive
same,outcome,[2],inactive
same,outcome,[4],inactive
CC(=O)c1ccc2c(c1)N(CCCN(C)C)c1ccccc1S2,Potency,[1],inactive

# — PubChem BioAssay (NCATS)
